Entries with a potency or affinity are not part of this list. A number with no mark means an inactive call.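 How the source made its calls: active means cell killing, meaning signal decrease, with fitted half-maximal dose at or below ten times the top valid tested dose; inconclusive means poor fit, or flat curve with 30 to 70% signal loss; inactive means the rest.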
Test: ATP-based viability loss in HeLa cells – cell-based, CellTiter-Glo luminescence, cherry-pick samples, cytotoxicity control for MITF activator project, dose response (AID 540259);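 further: 0% = DMSO neutral control and -100% = mitoxantrone positive control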
Settings: 24 h; series mostly up to 35 µM; activity change, negative = cytotoxicity: at the top concentration
In the case of `Cc1ccc(NC(=O)CC(=O)c2ccccc2)cc1C`, the “activity change, negative = cytotoxicity” value is reported as -0.353%. For `COCc1ccc(-c2c(-c3ccc(OC)cc3)oc(=O)c3cc(OC)c(OC)cc23)cc1`, the “activity change, negative = cytotoxicity” value was -8.39%. For `Cn1c(SCc2c(F)cccc2Cl)nnc1-c1cnccn1`, the “activity change, negative = cytotoxicity” value was 2.8%. In the case of `CC1CCC(NC(=O)c2cc3c(s2)CCCC3)CC1` (configuration not stated), the “activity change, negative = cytotoxicity” value is reported as -6.5%. In the case of `Cc1nc2cc3nc(C)sc3cc2s1`, the “activity change, negative = cytotoxicity” value is reported as 16.3%. With `O=c1[nH]c(COc2ccccc2)nc2ccccc12` the “activity change, negative = cytotoxicity” value was 8.05%. With `CC(=O)c1ccc(Nc2ccc(-c3ccccc3C)nn2)cc1` the “activity change, negative = cytotoxicity” value was 12.9% [at 11 µM]. In the case of `COCc1nn2c(N)c(-c3ccccc3)cnc2c1-c1ccccc1`, the “activity change, negative = cytotoxicity” value is reported as 6.09%. With `O=C(Cc1ccccn1)c1ccc(Cl)cc1` the “activity change, negative = cytotoxicity” value was -13.2%. For `O=C(N/N=C/c1ccc(OC(=O)c2ccccc2Cl)cc1)c1ccccn1`, the “activity change, negative = cytotoxicity” value was -9.83%. In the case of `c1ccc2c(c1)CC/C2=N/Nc1nc2ccccc2[nH]1`, the “activity change, negative = cytotoxicity” value is reported as -8.38%. For `CC(NC(=O)c1cc(COc2ccccc2)on1)c1nccs1` (configuration not stated), the “activity change, negative = cytotoxicity” value was -2.76%. For `Cc1cccc(OCc2nc(-c3nonc3N)no2)c1C`, the “activity change, negative = cytotoxicity” value was -14.2%. For `COC(=O)c1ccc(-c2ccc(Cl)cc2)nc1C`, the “activity change, negative = cytotoxicity” value was -3.47%. In the case of `c1ccc2c(c1)NC1(CCCC1)n1c-2nc2ccccc21`, the “activity change, negative = cytotoxicity” value is reported as -2.1%. With `Cc1ccc(N(O)C(=O)NCCCCNC(=O)N(O)c2ccc(C)cc2)cc1` the “activity change, negative = cytotoxicity” value was 9.8%. In the case of `Cc1nc(-c2ccc(NC(=O)c3ccccc3Br)cc2)cs1`, the “activity change, negative = cytotoxicity” value is reported as 10.2%. In the case of `O=C1c2ccccc2C(=O)N1CCc1c[nH]c2ccccc12`, the “activity change, negative = cytotoxicity” value is reported as -2.72%. For `CCCCCc1ccc(-c2ccc(OC)cc2)nc1`, the “activity change, negative = cytotoxicity” value was 4.7%. For `Cc1cc(NC(=O)Nc2ccc3c(ccn3C)c2)sn1`, the “activity change, negative = cytotoxicity” value was 12.1%. With `CC(C)(C)c1ccc(-c2noc(-c3ccno3)n2)cc1` the “activity change, negative = cytotoxicity” value was -6.69%. For `Brc1ccccc1-n1nnc(-c2nccs2)n1`, the “activity change, negative = cytotoxicity” value was -4.12%. With `CC(=O)NCCC1CCCCN1C(=O)c1cc(COc2cc(C)ccc2C)on1` (configuration not stated) the “activity change, negative = cytotoxicity” value was 4.53%. With `O=C(Nc1ccc(NC(=O)c2ccccc2F)cc1)c1cccs1` the “activity change, negative = cytotoxicity” value was -13.1%. For `CC(C)(C)c1ccc(SCCc2ccccn2)cc1`, the “activity change, negative = cytotoxicity” value was 10.3%. For `COc1ccc(NC(=O)n2ncc3cc(Cl)ccc32)cc1OC`, the “activity change, negative = cytotoxicity” value was 2.18%. For `Cc1ccc(Nc2nc(CSc3n[nH]c(N)n3)cs2)cc1`, the “activity change, negative = cytotoxicity” value was 4.55%. With `CCCC(=O)N1c2ccc(-c3csc(N)n3)cc2CC1C` (configuration not stated) the “activity change, negative = cytotoxicity” value was 16%. With `Cc1nc2ccc(NC(=O)Cc3c(F)cccc3Cl)cc2s1` the “activity change, negative = cytotoxicity” value was 2.92%. For `Cc1ccc(C(=O)Cn2nnc3ccccc32)cc1C`, the “activity change, negative = cytotoxicity” value was 2.49%. For `CCCCNC(=O)c1cc2ccccc2s1`, the “activity change, negative = cytotoxicity” value was 2.01%. For `C/C(=N\OC(=O)Nc1ccccc1)c1ccc(C)cc1`, the “activity change, negative = cytotoxicity” value was 13.2%. For `Clc1ccccc1OCc1nnc(-c2ccccc2Br)o1`, the “activity change, negative = cytotoxicity” value was -2%. In the case of `O=C(Cc1cccs1)NCc1ccc(Cl)cc1Cl`, the “activity change, negative = cytotoxicity” value is reported as 19.9%. With `COc1ccc(Oc2nnc(C)c3ccccc23)cc1` the “activity change, negative = cytotoxicity” value was 7.22%. With `O=C(N/N=C/c1ccccn1)c1c[nH]c2ccccc12` the “activity change, negative = cytotoxicity” value was 3.24%. With `CCS(=O)(=O)N1Cc2ccccc2CC1C(=O)NCc1cccc(OC)c1` (configuration not stated) the “activity change, negative = cytotoxicity” value was 3.08%.

Reference: PubChem BioAssay AID540259 (Broad Institute, 2011)
